# Records with an inconclusive call do not appear. Unmarked numbers belong to inactive results. The source made the active and inactive calls. The call rests on the fitted dose curve; in most records, active means well fitted inhibition curve with a large enough effect; inconclusive means small, poorly fitted or top-dose-only effect; inactive means flat fitted curve, though single readings scatter.
# Test system: Zika virus NS2B-NS3 protease
# Experiment: Primary screen GU AMC qHTS for Zika virus inhibitors (AID 1347154);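 further: 0% = no-inhibitor control and -100% = no-enzyme control; nearly all actives have a fitted effect of over 70% in size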
# Conditions: Zika NS2B-NS3 unlinked protease, AMC fluorogenic substrate; series mostly up to 54.1 µM; activity change, negative = inhibition: at the top concentration
# In short: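 Unlinked Zika NS2B hydrophilic domain/NS3 protease domain noncovalent complex (25 nM final) in 10 mM Tris-HCl pH 8.0, 0.01% Tween 20, with AMC peptide substrate. Fluorescence (ex 340, em 450 nm) change over 15 min, room temperature; percent inhibition fitted to 4-parameter Hill equation.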
SMILES,"activity change, negative = inhibition",Potency
Cc1nc2c(c(=O)[nH]1)CSCC2,4.07%,
CC[C@]1(O)C[C@@H]2CN(CCc3c([nH]c4ccccc34)[C@@](C(=O)OC)(c3cc4c(cc3OC)N(C)C3[C@]45CCN4CC=C[C@](CC)(C45)[C@@H](OC(C)=O)[C@]3(O)C(=O)OC)C2)C1 (some centres undefined),11.4% [at 25.8 µM],
O=C(O)C1CC(CCCP(=O)(O)O)CCN1 (centres undefined),11.8%,
c1ccc(COCCCc2cnc[nH]2)cc1,10.3%,
O=C(NCCCN1CCCCCC1)C(c1ccccc1)C1CCCCC1 (centres undefined),2.33%,
CCCCCCCCCCCCCC(=O)N[C@@H](C)[C@H](O)c1ccccc1,10.8% [at 6.83 µM],
CC(C)c1cnc(NC(=O)Cc2ccccc2)s1,11.6%,
CCn1c(=O)n(C2=C(CO)CN(CC3CCCCCCC3)CC2)c2ccccc21,-12.9%,
CCCCC/C=C\C/C=C\C/C=C\C/C=C\CCCC(=O)O[C@@H](CO)COC(=O)CCCCCCCCCCCCCCCCC,6.26% [at 6.83 µM],
NC(C(=O)O)c1ccc(P(=O)(O)O)cc1 (centres undefined),3.78%,
C[C@H](N)CCP(=O)(O)O,8.2%,
O=c1ccn([C@@H]2O[C@H](COP(=O)(O)O)[C@@H](O)[C@H]2O)c(=O)[nH]1,13.3%,
CN(Cc1ccccc1)C(=O)[C@H](Cc1ccc2ccccc2c1)NC(=O)[C@@H]1C[C@@H](O)CN1C(=O)c1cn(C)c2ccccc12,-8.38%,
C=C1O[C@@](CO)(n2cnc3c(N)ncnc32)[C@H](O)[C@@H]1O,12.2% [at 104 µM],
Nc1c(S(=O)(=O)O)cc(Nc2ccc(Cl)cc2)c2c1C(=O)c1ccccc1C2=O,0.381%,
CCCCC/C=C\C/C=C\CCCCCCCCCC(=O)O,-1.98% [at 6.83 µM],
NC(=NCc1ccc(Cl)cc1Cl)NC(=O)c1nc(Cl)c(N)nc1N,16.9%,
COCCNC(=O)COc1ccc(OCCNC[C@H](O)COc2ccccc2)cc1,15.4%,
Nc1nc2c([nH]c(=O)n2[C@@H]2O[C@H](CO)[C@@H](O)[C@H]2O)c(=O)[nH]1,7.35% [at 6.83 µM],
Cc1c(C(=O)N(C)C2CCCCC2)sc2nc3ccc(N)cc3n12,7.6%,

SMILES,"activity change, negative = inhibition",Potency
CC(O)(C(=O)Nc1ccc(S(=O)(=O)c2ccccc2)cc1)C(F)(F)F (centres undefined),,inactive
CCCCC/C=C\C[C@@H](O)/C=C/C=C/C=C\[C@@H](O)CCCC(=O)O,25.7% [at 0.59 µM],
CN(C)CCC1(c2ccc(Cl)cc2)Cc2ccccc2C(=O)O1 (centres undefined),16.6%,
S=C(NCCCc1cnc[nH]1)NCCCN(Cc1ccc(Cl)c(Cl)c1)c1ccc(Br)cn1,-3.81%,
CNC(=O)[C@H]1O[C@@H](n2cnc3c(N)ncnc32)[C@H](O)[C@@H]1O,7.95%,
Cn1cnnc1Sc1c([N+](=O)[O-])ncn1C,-2.98%,
COc1cccc(OC)c1-c1cc(C(=O)NC2(C(=O)O)C3CC4CC(C3)CC2C4)nn1-c1ccc(C(=O)N(C)CCCN(C)C)cc1C(C)C (centres undefined),3.42%,
CC[C@@H]1Cn2c(c3nc(-c4cc(Cl)cc(Cl)c4Cl)nc-3n(C)c2=O)N1,48.4%,
C/C=C1/C(=O)C[C@@H]2[C@H]3CCC4=CC(=O)CC[C@]4(C)[C@@H]3CC[C@]12C,16.5%,
CCCCC[C@H](O)/C=C/[C@@H]1[C@H]2C/C(=C/CCCC(=O)O)C[C@H]2C[C@H]1O,-0.0161%,
CCCC1OC2CC3C4CCC5=CC(=O)C=CC5(C)C4C(O)CC3(C)C2(C(=O)CO)O1 (centres undefined),1.3%,
CCOC(=O)C1OC1C(=O)NC(CC(C)C)C(=O)NCCC(C)C (centres undefined),6.92% [at 104 µM],
O=C(NCCCCN1CCN(c2cccc(Cl)c2Cl)CC1)c1ccc2c(c1)Cc1ccccc1-2,12.3%,
Nc1ncnc2c1cnn2-c1ccccc1,-8.49%,
COc1ccc(CCCn2ncc3c2nc(N)n2nc(-c4ccco4)nc32)cc1,8%,
CC(C)c1cc(/C=C(\C#N)C(=O)NCCCc2ccccc2)cc(C(C)C)c1O,-5.19%,
CCCCCCCCCCCCCCC[C@@H](O)[C@H](CO)NC(=O)CCCCCCC,6.97% [at 6.83 µM],
Cc1cc2nc3c(=O)[nH]c(=O)nc-3n(C)c2cc1C=O,-4.72%,
CCCN(C/C=C/I)C1CCc2cccc(O)c2C1 (centres undefined),7.72%,

# Reference: PubChem BioAssay (NCATS)
